This is part of a sample that, as a whole, favours compounds with a hit. Of some 79,000 tested, about 15% had one in any assay. Active and inactive are the calls of the source. No stated cut-off is given here; in the data, active means growth inhibition above about 70%; inactive means the rest.
Assays:
[1] = NCI Yeast Anticancer Drug Screen. Data for the rad50 strain (AID 155);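 further: 0% = growth of vehicle-only cultures of the same strain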; conditions: S. cerevisiae rad50 strain growth inhibition, active compounds read high
How it was run: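 Yeast carrying a defined DNA repair defect were exposed to test compounds, and growth was compared with vehicle-treated controls to give percent inhibition.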

[2] = NCI Yeast Anticancer Drug Screen. Data for the mec2-1 strain (AID 157); conditions: S. cerevisiae mec2-1 strain, active compounds read high
How it was run: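 Yeast mec2-1 mutant treated with compound. Readout: growth inhibition vs vehicle controls.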

[3] = NCI Yeast Anticancer Drug Screen. Data for the sgs1 mgt1 strain (AID 161);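 further: 0% = growth of cultures given vehicle only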; conditions: S. cerevisiae sgs1 mgt1 strain, active compounds read high
How it was run: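 Inhibition of yeast growth, normalised to vehicle-treated controls, is reported for a strain bearing genetic alterations in DNA damage repair.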

[4] = NCI Yeast Anticancer Drug Screen. Data for the cln2 rad14 strain (AID 165);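 further: 0% = growth equal to vehicle treated cultures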; conditions: S. cerevisiae cln2 rad14 strain, active compounds read high
How it was run: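 cln2 rad14 yeast strain; compound exposure; growth inhibition read vs vehicle controls.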

[5] = NCI Yeast Anticancer Drug Screen. Data for the bub3 strain (AID 167); conditions: S. cerevisiae bub3 mutant strain, active compounds read high
How it was run: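 Compounds were applied to a genetically altered yeast strain carrying a cell-cycle control defect. Growth inhibition was scored against vehicle-treated controls.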

[6] = NCI Yeast Anticancer Drug Screen. Data for the mlh1 rad18 strain (AID 175); conditions: S. cerevisiae mlh1 rad18 strain growth inhibition, active compounds read high
How it was run: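 Yeast w/ defined DNA-repair lesions; compound exposure; growth vs vehicle controls → % inhibition.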

[7] = at 5.0 µM (retest, dose inferred, filed as 0.5)
[8] = at 50.0 µM (retest, dose inferred, filed as 5.0)

Measured: growth inhibition

C=CC1(C)CCC2C(=CCC3C(C)(COC4OC(CO)C(O)C(O)C4O)C(O)CCC23C)C1 (configuration not stated)
inactive: [1]; [7] -4% | [2]; [7] -1% | [3]; [7] -3% | [3]; [8] 43% | [4]; [7] -1% | [5]; [7] 18% | [6]; [7] -3%
active: [1]; [8] 99% | [1]; at 50.0 µM 93.2% | [2]; [8] 99% | [2]; at 50.0 µM 93.9% | [3]; at 50.0 µM 93.8% | [4]; [8] 70% | [4]; at 50.0 µM 91.5% | [5]; [8] 92% | [5]; at 50.0 µM 93.6% | [6]; [8] 99% | [6]; at 50.0 µM 92.8%

Nc1nc(SCc2ccccc2)c2ncn(CCCl)c2n1
inactive: [1]; [7] -3% | [1]; [8] 0% | [1]; at 50.0 µM 1.4% | [2]; [7] -4% | [2]; [8] 2% | [2]; at 50.0 µM 15.3% | [3]; [7] -9% | [3]; [8] 1% | [3]; at 50.0 µM 17.6% | [4]; [7] -4% | [4]; [8] -1% | [5]; [7] -2% | [5]; [8] -7% | [5]; at 50.0 µM -2.15% | [6]; [7] -2% | [6]; [8] 3% | [6]; at 50.0 µM 20.9%
active: [4]; at 50.0 µM 70.3%

COC(=O)C1(COCc2ccccc2)CCCC2OC21 (configuration not stated)
inactive: [1]; [7] 16% | [1]; [8] -2% | [1]; at 50.0 µM 2.95% | [2]; [7] 6% | [2]; [8] -4% | [2]; at 50.0 µM -5.2% | [3]; [7] -31% | [3]; [8] -2% | [3]; at 50.0 µM 10.4% | [4]; [7] 19% | [4]; [8] 43% | [4]; at 50.0 µM -2.55% | [5]; [7] 5% | [5]; at 50.0 µM 2.45% | [6]; [7] 9% | [6]; [8] 10% | [6]; at 50.0 µM 6.5%
active: [5]; [8] 79%

O=[N+]([O-])c1cccc(Cl)c1C(Nc1nncs1)Nc1nncs1
inactive: [1]; [7] 7% | [1]; [8] 60% | [1]; at 50.0 µM 55.5% | [2]; [7] 7% | [2]; [8] 41% | [2]; at 50.0 µM 27.7% | [3]; [7] 10% | [3]; [8] 67% | [4]; [7] -1% | [4]; [8] 20% | [4]; at 50.0 µM 26.6% | [5]; [7] -2% | [5]; [8] 22% | [5]; at 50.0 µM 33.8% | [6]; [7] 3% | [6]; at 50.0 µM 68.3%
active: [3]; at 50.0 µM 73.9% | [6]; [8] 82%

Cc1cc(CC(O)(C(F)(F)F)C(F)(F)F)cc(CC(O)(C(F)(F)F)C(F)(F)F)n1
active: [1]; [8] 99% | [1]; at 50.0 µM 99.2% | [2]; [8] 98% | [2]; at 50.0 µM 98.5% | [3]; [8] 98% | [3]; at 50.0 µM 98.2% | [4]; [8] 98% | [4]; at 50.0 µM 98% | [5]; [8] 99% | [5]; at 50.0 µM 99.2% | [6]; [8] 99% | [6]; at 50.0 µM 99%
inactive: [1]; [7] 12% | [2]; [7] 5% | [3]; [7] -3% | [4]; [7] 9% | [5]; [7] -16% | [6]; [7] 6%

C/C(=N\NC(=S)N1CCC(C)CC1)c1ncccn1
active: [1]; [8] 98% | [1]; at 50.0 µM 99.2% | [2]; [8] 99% | [2]; at 50.0 µM 99.2% | [3]; [8] 98% | [3]; at 50.0 µM 99.3% | [4]; [8] 98% | [4]; at 50.0 µM 98.8% | [5]; [8] 98% | [5]; at 50.0 µM 99.3% | [6]; [8] 99% | [6]; at 50.0 µM 98.9%
inactive: [1]; [7] -4% | [2]; [7] -5% | [3]; [7] 0% | [4]; [7] -7% | [5]; [7] -1% | [6]; [7] -4%

CC(=O)/C(=C\c1cccc(Cl)c1)C(=O)CCN(C)C
inactive: [1]; [7] 24% | [1]; [8] 29% | [1]; at 50.0 µM 14.8% | [2]; [7] 20% | [2]; [8] 33% | [2]; at 50.0 µM 28.8% | [3]; [7] 20% | [3]; [8] 29% | [3]; at 50.0 µM 50.5% | [4]; [7] 25% | [4]; [8] 29% | [4]; at 50.0 µM 21.4% | [5]; [7] 13% | [5]; [8] 34% | [5]; at 50.0 µM 4.4% | [6]; [7] 23% | [6]; [8] 40% | [6]; at 50.0 µM 25.1%

CNC1c2ccccc2C(=O)c2cc3c(cc21)OCCOCCOCCOCCO3 (configuration not stated)
inactive: [1]; [7] -10% | [1]; [8] 7% | [1]; at 50.0 µM 11.8% | [2]; [7] -4% | [2]; [8] -12% | [2]; at 50.0 µM 8.1% | [3]; [7] -10% | [3]; [8] -12% | [3]; at 50.0 µM 12.1% | [4]; [7] -25% | [4]; [8] -12% | [4]; at 50.0 µM 40.8% | [5]; [7] -13% | [5]; [8] -2% | [5]; at 50.0 µM 20.8% | [6]; [7] -6% | [6]; [8] 1% | [6]; at 50.0 µM 27.2%

COC(=O)c1nnn(-c2cccc(C(F)(F)F)c2)c1C(=O)c1ccc(Cl)c(Cl)c1
inactive: [1]; [7] -3% | [2]; [7] 8% | [3]; [7] -5% | [4]; [7] 9% | [4]; at 50.0 µM 59.2% | [5]; [7] 16% | [6]; [7] 4%
active: [1]; [8] 98% | [1]; at 50.0 µM 97.7% | [2]; [8] 98% | [2]; at 50.0 µM 80% | [3]; [8] 99% | [3]; at 50.0 µM 97.7% | [4]; [8] 95% | [5]; [8] 98% | [5]; at 50.0 µM 89.4% | [6]; [8] 98% | [6]; at 50.0 µM 97%

Source: PubChem BioAssay (NCI)
